Screening results deposited in PubChem BioAssay by National Center for Advancing Translational Sciences (NCATS).
Hits are enriched below; roughly 3.8% of the tested compounds scored in any of these assays.
ATXN viability: reduces viability in counter-screen for ATXN expression inhibitors; S2 cells (HEK-293 line with an ATXN2-luciferase reporter) viability, CellTiter-Fluor protease fluorescence, 24 h; 400,000 tested, 0.49% active; Potency, µM (series often up to 56.7 µM), most hits filed as cytotoxic; further: nearly all actives have a fitted effect of over 40% in size
Nrf2 block: Nrf2 pathway inhibition; 360,000 tested, 2.1% active; Potency, µM (top dose mostly 46 µM), without a hit: at the top dose activity change, negative = inhibition, usual class: inhibitors; AID 504444; A549 ARE-Fluc reporter, luciferase luminescence, 18-24 h; further: on the % scale 0 is the no-effect control and ±100 the full control effect; nearly all actives have a fitted effect of over 60% in size
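Cells were seeded and rested 2 h, then exposed to compounds for 18-24 h. CellTiter-Fluor was read first as a viability measure. BugLite was added 15 min before the final luminescent read of ARE-luciferase activity in A549 cells.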
ATXN2 expr inh: reduces ATXN2 reporter expression in HEK-293 cells; HEK-293 ATXN2-luciferase reporter, luminescence, 24 h; AID 1745845; 360,000 tested, 0.72% active; Potency, µM (titrated, usually from 57 µM), for the others: at the top dose activity change, negative = inhibition, hits mostly inhibitors; further: on the % scale 0 is the no-effect control and ±100 the full control effect; nearly all actives have a fitted effect of over 55% in size
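ATXN2-luciferase reporter cells (luciferase flanked by upstream and downstream ATXN2 gene portions) were treated 24 h at 37 °C with compounds at up to 57 uM. SteadyGlo luminescence gave expression; GF-AFC fluorescence gave viability.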
TGFb SMAD3 inh: TGF-b pathway inhibition. 410,000 tested, 1.2% active. AID 588855. Potency, µM (top dose mostly 46.1 µM), for the others: at the top dose activity, negative = inhibition, hits mostly inhibitors. HepG2 CAGA-GFP TGF-b/SMAD3 reporter, GFP fluorescence, 18 h; TGF-beta stimulated, 500 pg/mL final; further: on the % scale 0 is the no-effect control and ±100 the full control effect; nearly all actives have a fitted effect of over 65% in size
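GFP signal (ex488/em500-530) from TGF-beta-stimulated HEPG2 CAGA-GFP cells, 500 pg/mL final, 18 h at 37 degrees C in DMEM plus 1% FBS, normalized to unstimulated and DMSO-stimulated controls.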
A549 viability: kills or reduces viability of A549 cells in Nrf2 counter-screen; 390,000 tested, 0.16% active; AID 504648; Potency, µM (doses to about 46 µM), for the others: at the highest dose activity change, negative = cytotoxicity, actives largely listed as inhibitors; A549 ARE-Fluc cells, CellTiter-Fluor viability, 18-24 h; further: on the % scale 0 is the no-effect control and ±100 the full control effect
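A549 ARE_Fluc cells in 5% FBS OPTI-MEM were exposed to compounds in concentration-response for 18-24 h at 37 deg C. Viability was read by CellTiter-Fluor fluorescence (Ex 405/Em 525) after 30 min, before the luciferase read.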
HepG2 tox: kills HepG2 cells in TGF-b inhibitor counter-screen; HepG2 CAGA-GFP viability, ATP luminescence, 18 h; Potency, µM (top dose mostly 46.1 µM), for inactives: at the highest dose activity change, negative = cytotoxicity, usual class: cytotoxic; 410,000 tested, 0.76% active; AID 588856
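HepG2 CAGA-GFP cells (1000/well, DMEM with 1% FBS) received compound, then TGF-beta at 500 pg/mL final, and were incubated 18 hours at 37 degrees C. Viability was read by CellTiter-Glo luminescence. Media-only wells were set as complete cell-killing and DMSO as no toxicity.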
* = called active by the depositor; i = inactive; ? = inconclusive; . = no result shown; ! = not active in a repeat. The call rests on the fitted dose curve; in most records, active means well fitted curve in the direction sought with a large enough effect; inconclusive means small, poorly fitted or top-dose-only effect, or another doubt; inactive means no such curve, though single readings can be large; an effect the other way counts as inactive or inconclusive. Potency means the concentration at half of the fitted maximal effect.

SMILES	ATXN viability	Nrf2 block	ATXN2 expr inh	TGFb SMAD3 inh	A549 viability	HepG2 tox
Cc1ccccc1-c1cc(C(=O)NCc2cccc(Br)c2)nn1CC1CC(c2cccc([N+](=O)[O-])c2)=NO1 (stereo not drawn)	i	-17.9%	-2.4%	0.0%	8.0%	-0.2%
COc1ccc(C(=O)/C=C/c2cn(CC(O)CN3CCN(C)CC3)c3ccccc23)cc1OC (stereo not drawn)	.	2.6%	1.2%	?	-12.3%	-187.1%
CCOc1ccccc1NC(=O)c1c(NCc2cccs2)sc2c1CCCCC2	?	.	?	17.8µM*	11.1%	-48.1%
COc1cc(OC)c2c(-c3ccccc3)cc(=O)oc2c1C(CCN1CCCCC1)c1ccc(N(C)C)cc1 (stereo not drawn)	22.4µM*	-3.4%	?	?	-6.8%	-69.5%
COc1ccccc1CCNC(=O)C(C)n1nc(C)c2c(C)n(-c3ccccc3)nc2c1=O (stereo not drawn)	i	-12.4%	-29.6%	8.2%	0.2%	-12.0%
CN(/N=C/c1ccc(O)cc1O)c1ncc(C(F)(F)F)cc1Cl	?	12.2%	-28.2%	?	0.1%	12.6µM*
CN(C)c1cc[n+](CC(=O)c2ccc(OC(F)F)cc2)cc1	i	20.6µM*	-15.0%	-15.3%	-6.2%	-3.9%
CCN1C(=O)CC(c2ccccc2)N(C2CCCC2)c2nc(Nc3ccc(C(=O)NC4CCN(C)CC4)cc3OC)ncc21 (stereo not drawn)	.	2.3%	?	?	?	12.6µM*
O=C(c1ccco1)N1CCN(C(=O)c2ccco2)C1=S	?	?	-34.1%	11.2µM*	?	-11.1%
CCn1cc(C(=O)N[C@H](C(=O)NCCO)C(C)C)c(=O)c2cc3c(cc21)OCO3	i	1.5%	12.4%	34.6%	1.9%	2.1%
COc1cc(NC(=O)CCn2c(-c3ccccc3)cc(C(C)=O)c2C)cc(OC)c1	.	.	.	-12.3%	-2.2%	-22.8%
Fc1ccc(Nc2ncnc3c2nc2n3CCCCC2)c(F)c1	i	?	24.0%	0.0%	-5.7%	-12.2%
COC(=O)[C@H]1C[C@H]2[C@@H]3CC[C@H]4C[C@@H](OC)CC[C@]4(C)[C@H]3CC[C@]2(C)[C@@]2(CCCO2)O1	i	-7.0%	6.8%	6.0%	5.9%	-8.6%
O=C(N/N=C/c1ccccn1)c1cc([N+](=O)[O-])cc([N+](=O)[O-])c1	?	-19.8%	.	4.47µM*	0.0%	-51.6%
CCOC(=O)c1ccccc1NC(=O)CCc1nc(-c2ccc(C)cc2)no1	.	1.2%	.	3.3%	2.1%	0.2%
CCCN(C(=O)c1cn(-c2ccccc2)nc1-c1ccc(OC)cc1)C1CCS(=O)(=O)C1 (stereo not drawn)	i	-16.1%	-0.5%	2.2%	0.8%	-4.7%
CC(=O)CSc1ccc(-c2nc3ccccc3[nH]2)cn1	i	?	-29.2%	-0.6%	-1.9%	10µM*
Cc1cccc(NC(=O)CN2CCc3cc4c(cc3C2)OCCCO4)c1	i	?	-13.2%	8.6%	-0.2%	2.9%
COc1c(C)cc(C(=O)C2CCCN(C(=O)c3ccc4cc[nH]c4c3)C2)cc1C (stereo not drawn)	i	?	-17.4%	?	?	5.2%
CCCc1nc2ccccc2c(=O)n1/N=C/c1ccccc1O	i	-2.8%	14.3%	2.82µM*	-2.2%	-36.1%
CN(CCOc1ccccc1)CC(=O)Nc1cc([N+](=O)[O-])ccc1Cl	i	16.4µM*	-23.9%	2.2%	-8.5%	-12.4%
CC(C)CC(=O)Nc1ccc(N2CCOCC2)cc1	i	9.2%	18.8%	2.0%	-3.1%	-5.5%
COc1ccc(Nc2ncnc3scc(-c4ccc(OC)cc4)c23)cc1	i	9.8%	-26.5%	?	-5.7%	-26.7%
O=C(/C=C\c1ccco1)Oc1cccc2cccnc12	i	2.5%	.	3.16µM*	-2.9%	-74.0%
CN1CCN(CC#CCn2c3ccccc3c3ccccc32)CC1	?	-21.0%	25.1µM*	-27.0%	?	-36.4%
SMILES	ATXN viability	Nrf2 block	ATXN2 expr inh	TGFb SMAD3 inh	A549 viability	HepG2 tox
C/C(=N\NC(=O)CSCc1ccc([N+](=O)[O-])cc1)c1ccccc1O	?	?	17.8µM*	?	-6.4%	-17.9%
Cc1cc(C(=O)NCCc2ccc(S(N)(=O)=O)cc2)c(C)o1	i	0.9%	-9.3%	-25.4%	1.8%	-11.4%
CCn1cc(CN2CCC(C(=O)Nc3ccc(Oc4cccnc4)cc3)CC2)cn1	i	-17.2%	3.6%	-9.8%	-1.8%	-19.1%
COC(=O)c1c(NC(NC(=O)C(C)C)C(Cl)(Cl)Cl)sc2c1CCC2 (stereo not drawn)	i	18.4µM*	-13.5%	?	-0.9%	0.1%
CC1(C(=O)Nc2cccc3cccnc23)CCN1Cc1cccc2c1OCO2 (stereo not drawn)	14.1µM*	.	6.31µM*	?	.	-48.6%
O=C(Nc1cc(S(=O)(=O)N2CCOCC2)ccc1O)c1ccc(NS(=O)(=O)c2ccc(Cl)s2)cc1	i	1.9%	5.6%	-4.6%	-1.0%	1.8%
O=C(CCc1ccccc1)NNC(=S)NC(=O)c1ccc(Cl)cc1	i	20.6µM*	-18.0%	?	-23.7%	-18.9%
CCSc1nnc(SCC(=O)NC2CCCCC2)s1	i	5.6%	-10.6%	-10.4%	0.2%	2µM*
CCOC(=O)c1ccc(NS(=O)(=O)c2ccc(SC)cc2)cc1	i	23.1µM*	-2.2%	?	?	-20.0%
CCCc1nc2ccc(C)cn2c1Cc1ccc(C)cc1	25.1µM*	.	?	?	.	-21.7%
CSc1ccc(CN2CCC(CO)(Cc3ccc(Cl)cc3)CC2)cc1	?	?	?	22.4µM*	-6.1%	-156.3%
FC(F)(F)c1ccc(C2[C@H]3CN(Cc4ccc(-c5ccccc5)cc4)[C@H](c4ccccc4)C34CC2(c2cccnc2)C4)cc1 (stereo partly drawn)	i	15.9%	7.8%	?	-3.2%	-23.5%
CCCNC(=O)c1cc2c(c(-c3cccc(-c4ccc(F)cc4)c3)n1)[C@H](CCO)N(S(=O)C(C)(C)C)C2 (stereo partly drawn)	?	.	?	?	.	-6.6%
Cc1ccc(-c2nc(CS(=O)(=O)CC(=O)N3CC(C)CC(C)C3)c(C)o2)cc1 (stereo not drawn)	i	20.6µM*	?	-18.2%	-9.1%	-13.4%
NC(N)=N/N=C/c1ccc(OCc2ccccc2)cc1	?	3.9%	?	?	3.4%	12.6µM*
CCOC(=O)C1(CCCc2ccccc2)CCN(Cc2cn(CC)nc2C)CC1	i	-3.3%	-35.6%	-28.7%	2.9%	-32.3%
CC1CCN(Cc2c(C(=O)N/N=C/c3cc(Cl)ccc3O)nnn2-c2nonc2N)CC1	i	-24.6%	2.24µM*	?	-5.9%	-9.2%
Cc1ccc2c(CC(=O)Nc3ccc(S(=O)(=O)N4CCCCC4)cc3)coc2c1	i	?	-10.8%	?	1.5%	-15.9%
